Experimental findings from PubChem BioAssay AID504651 (National Center for Advancing Translational Sciences (NCATS), 2011) are described below.

Molecules are shown by their SMILES. Screen size: about 360,000 compounds; about 130 (0.036%) were called active. The list comes from a sample in which actives are over-represented; it also holds similar structures and randomly drawn compounds. A number with no mark means an inactive call. No stated cut-off is given here; in the data, active means potentiation above about 30%; inactive means the rest.

Chain of D(1A) dopamine receptor (Homo sapiens) (P21728 whole entry, looked up): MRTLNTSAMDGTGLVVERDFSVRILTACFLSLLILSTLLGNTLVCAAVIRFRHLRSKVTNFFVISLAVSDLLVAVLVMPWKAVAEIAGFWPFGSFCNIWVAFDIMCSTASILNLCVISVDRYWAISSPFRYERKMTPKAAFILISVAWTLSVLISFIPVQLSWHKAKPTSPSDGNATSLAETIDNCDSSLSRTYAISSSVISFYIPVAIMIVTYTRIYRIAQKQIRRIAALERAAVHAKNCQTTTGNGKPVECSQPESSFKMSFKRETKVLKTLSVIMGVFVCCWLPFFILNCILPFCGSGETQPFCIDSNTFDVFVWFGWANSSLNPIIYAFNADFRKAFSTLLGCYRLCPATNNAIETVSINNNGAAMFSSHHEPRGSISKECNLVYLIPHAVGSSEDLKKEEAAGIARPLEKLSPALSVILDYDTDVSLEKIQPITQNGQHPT

The test concerns the target D(1A) dopamine receptor (Homo sapiens) (UniProt P21728). Kind of test: Potentiators of Human D1 Dopamine Receptor: qHTS. Further: 0% is about no effect. As to conditions: HEK293 TREx D1 cells, calcium flux, dopamine EC20 potentiation; at 10 µM; hits give high values. Background: Quantitative high-throughput screening tests each substance at several concentrations.
For the molecule `Cc1ccc(OCC(=O)Nc2ccccc2C(=O)NC2CC2)cc1`, the potentiation was -0.15%. Regarding `COc1cccc(NC(=O)N(Cc2cn(C)c3ccccc23)C2CCCCCC2)c1`, the potentiation was 1.8%.

As for `COc1ccc2[nH]c3c(c2c1)CCN(C(=O)CCC1CCCC1)C3c1ccc(F)cc1` (stereo unspecified), the potentiation was -2.5%. The figure for `COc1cccc(CNC(=O)c2ccc3c(c2)N(Cc2ccc(C(F)(F)F)cc2)C(=O)c2ccccc2S3)c1OC` is -5.65%; for `Cc1cccc(Cn2c(=O)n(CCC(=O)NCCc3ccc(Cl)cc3)c(=O)c3sccc32)c1` it is 0.55%; for `CC1=C(c2ccc(C)c(C)c2)S(=O)(=O)NC1=NCc1ccccc1Cl` it is -1.4%. The figure for `COCCNC(=O)c1ccc2c(c1)N=C(C)c1cc(C)ccc1S2` is 0.1%; for `Cc1oc2ncnc(N3CCOCC3)c2c1C(=O)NCCc1ccccc1` it is 2.6%. With `COc1cc(-c2cc3n(C)c(C)c(CCC(=O)Nc4ccc(F)cc4)c(=O)n3n2)cc(OC)c1OC`, the potentiation was 0.6%.

On to `Cc1c(CCNC(=O)c2ccc(C(F)(F)F)cc2)sc2nc(-c3ccc(F)cc3)nn12`, for which the potentiation is -2.3%. In the case of `O=C1C(F)N([S+](=O)([O-])c2ccc3c(c2)OCCO3)CCN1[S+](=O)([O-])c1c(F)cccc1F` (stereo unspecified), the potentiation is 5.45%. Consider `COc1ccc(-c2nc(Cn3c(=O)cc(C)c4c(C)nn(-c5ccccc5)c43)c(C)o2)c(OC)c1`, for which the potentiation is -4.4%.

For `COc1ccc(OCCCn2c(C3CC(=O)N(c4ccc(F)cc4)C3)nc3ccccc32)cc1` (stereo unspecified), the potentiation is -2%. On to `COC(=O)c1ccc(C2C(C(=O)Nc3ccccc3)=C(C)Nc3nc4ccccc4n32)cc1` (stereo unspecified), for which the potentiation was -1.75%.

For `O=C(CCSCc1ccccc1F)N1CCN(c2ccc(Cl)cc2)CC1`, the potentiation was -0.6%.

Turning to `Cc1ccc(C2CCN(C(=O)c3cnn(-c4ccccc4Cl)c3C3CCN(C(=O)OC(C)(C)C)CC3)C2)cc1` (stereo unspecified), the potentiation was 2%. As to `O=C(CCCn1c(=O)c2cccn2c2cccnc21)NCc1ccc(F)cc1`, the potentiation was -4.5%.

For the molecule `O=C(CSc1nccn1Cc1ccc(Cl)cc1)NCc1ccccc1`, the potentiation is 0.3%. With `Cc1ccc(C)c(Cn2c(=O)n(CCC(=O)NCc3ccc4c(c3)OCO4)c(=O)c3sccc32)c1`, the potentiation is 0.75%.

For `Cc1cc(NS(=O)(=O)c2ccc3oc(=O)c4ncn(C)c4c3c2)ccc1Br`, the potentiation is -5.95%. As for `Cc1ccccc1OCCC(=O)OCC(=O)NC(C)c1ccccc1` (stereo unspecified), the potentiation was -0.3%.

Take `Cc1ccc(CNC(=O)Cn2c(=O)ccc3cc(S(=O)(=O)N4CCCC4)ccc32)cc1`: the potentiation is -0.25%. `O=C(Nc1nc2c(s1)CCCC2)c1ccccc1F`: the potentiation is 0.5%.

As for `NS(=O)(=O)c1ccc(-c2ccc(/C=C3\SC(=O)NC3=O)o2)cc1`, the potentiation is 0.85%. Turning to `COc1ccc(C2=NC(c3ccncc3)=Nc3ccc(Br)cc3N2)cc1`, the potentiation is 3.45%.

`COc1cccc(C(=O)NC2CCN(C#N)CC2)c1`: the potentiation was -6.95%. As to `CC(C)Cn1c(=O)c2ccccc2n2c(CCC(=O)N3CCN(c4cccc(Cl)c4)CC3)nnc12`, the potentiation was -1.35%. For `O=S(=O)(c1ccc2c(c1)OCCCO2)N1CCN(S(=O)(=O)c2c(F)cccc2F)CC1`, the potentiation is -3.35%. Turning to `CC(C)CCN(C(=O)Nc1ccc(Cl)c(Cl)c1)C(C)c1cccs1` (stereo unspecified), the potentiation was -1.95%.

On to `COc1ccc([N+](=O)[O-])cc1C1NN=C(c2cccc3ccccc23)S1` (stereo unspecified), for which the potentiation was 0.861%. Consider `Brc1ccc2c(c1)NC(c1cccnc1)=NC(c1ccccc1)=N2`, for which the potentiation was 35.8% (active). Regarding `CC(C)c1ccc(NC(=O)Cn2nnc(C(=O)NCCc3ccccc3)c2N)cc1`, the potentiation is -1.7%.

As for `CCOc1ccc(-c2cc3nc(C4CCN(C(=O)OC(C)(C)C)CC4)c(C(=O)Nc4ccc(C(=O)OC)cc4)cn3n2)cc1`, the potentiation is -0.6%. As for `CC(=O)Nc1cccc(NC(=O)CSc2cn(CC(=O)N3CCCC3)c3ccccc23)c1`, the potentiation was -2.85%. For the molecule `Cc1cc(C)c(NC(=O)CSc2nc3nccnc3c(=O)n2CCc2c[nH]c3ccccc23)c(C)c1`, the potentiation is -2.8%. The result for `O=C(CCS(=O)(=O)c1ccccc1)N(Cc1cccnc1)c1nc2c(F)cccc2s1` reads -1.7%; that for `CCc1ccccc1NC(=O)c1ccc2nc(CCc3ccccc3)oc2c1`, 1%; that for `Cc1cccc(NC(=O)C2CCCN2S(=O)(=O)c2cccc3nsnc23)c1C` (stereo unspecified), -2.95%.

As for `Cc1ccc(O)c(NC(=O)CCS(=O)(=O)c2nc(-c3ccc4c(c3)OCO4)cc(C(F)(F)F)n2)c1`, the potentiation is -1.35%.

Regarding `O=C(CNC(=O)c1ccccc1)OC(C(=O)Nc1cc([N+](=O)[O-])ccc1F)c1ccccc1` (stereo unspecified), the potentiation is 5.6%.

Take `O=C(NCc1nnc(C(=O)Nc2ccc(C(F)(F)F)cc2Cl)o1)c1ccccc1`: the potentiation was -8.2%.

On to `Cc1ccc(S(=O)(=O)N2CCc3cc(C(=O)Nc4ccc(Cl)cc4C)ccc32)cc1`, for which the potentiation is -2.8%. The figure for `COc1ccc([N+](=O)[O-])cc1-c1nc2ccccc2nc1-c1ccccc1` is 30.4% (active). On to `COc1ccc(OC)c(NC(=O)CSc2nc3ccccc3nc2N2CCCCC2)c1`, for which the potentiation was -3.85%. Regarding `CCOc1ccc(N(Cc2ccccc2)C(=O)c2nc(S(C)(=O)=O)ncc2Cl)cc1`, the potentiation was -0.05%.

Turning to `O=C(CNC(=O)c1ccc(Cl)c(C(F)(F)F)c1)OC(C(=O)Nc1cc(C(F)(F)F)ccc1Cl)c1ccccc1` (stereo unspecified), the potentiation is 1.3%. On to `Cc1ccc(NC(=O)c2oc3ccc(S(=O)(=O)N4CCCCC4)cc3c2C)cc1Cl`, for which the potentiation was 3.15%.

On to `CN(C(=O)c1ccc2c(c1)N(Cc1cccc(Cl)c1)C(=O)c1ccccc1S2=O)C1CCCCC1` (stereo unspecified), for which the potentiation is 0.2%. With `Cc1ccc(Cl)cc1N1CCN(C(=O)CN2C(=O)COc3ccc(S(=O)(=O)N4CCOCC4)cc32)CC1`, the potentiation is 4.75%. `CC(C)NC(=O)NC(=O)CSc1nnc(-c2ccccc2F)n1N`: the potentiation was 35% (active). Consider `Cc1c(C(=O)N2CCCC2)oc2c1-c1nn(CC(=O)NCc3ccc(OC(C)C)cc3)cc1CC2`, for which the potentiation was -0.75%. As to `CCCCN(CC)CCCNC(=O)Cn1ncc2c([nH]c3ccc(C)cc32)c1=O`, the potentiation is 1.4%.

On to `COc1ccc(N2C(=O)CS(=O)(=O)C23C(=O)N(Cc2ccc(C)cc2)c2ccccc23)cc1Cl` (stereo unspecified), for which the potentiation was -6.6%. Consider `Oc1ccc(Cl)cc1C1C=C(c2ccc3c(c2)OCO3)NC(c2c(F)cccc2Cl)N1` (stereo unspecified), for which the potentiation was -3.2%. In the case of `CCOc1cc(C2c3c(-c4ccc(Br)cc4)n[nH]c3C(=O)N2c2ccc(Cl)cc2)ccc1O` (stereo unspecified), the potentiation was 1.25%. As for `Cc1ccc(SCC(=O)Nc2ccc3oc(-c4ccccc4F)nc3c2)cc1`, the potentiation was -1.1%. For `CCc1ccc(S(=O)(=O)c2nnn3c2nc(N2CCN(CC)CC2)c2sccc23)cc1`, the potentiation was 1.1%.

As for `CCCN1CCN(CCCNC(=O)c2ccc3nc(Cc4ccccc4)oc3c2)CC1`, the potentiation was -0.6%.

`Cc1noc(C)c1-c1ccc2ncnc(NCc3ccc(F)c(F)c3)c2c1`: the potentiation was -4.15%.

Turning to `Cc1ccsc1CN(C(=O)c1oc2ccc(Br)cc2c1C)C1CCS(=O)(=O)C1` (stereo unspecified), the potentiation was 0.7%. In the case of `O=c1c(NCc2cccs2)nccn1-c1ccccc1`, the potentiation was 0.1%. `CCN1CCN(CCCNC(=O)c2cnn(-c3ccc(C)cc3C)c2C2CCN(C(=O)OC(C)(C)C)CC2)CC1`: the potentiation was -2.55%.

`CCc1ccc(CN(Cc2ccco2)C(=O)c2ccccc2Cl)cc1`: the potentiation is -2.55%. The figure for `O=S(=O)(c1ccc2nc(NCc3ccccc3Cl)ccc2c1)N1CCCCC1` is -5.55%. For the molecule `Cc1ccc(C)c(CNC(=O)c2cc3ccccn3n2)c1`, the potentiation is -6.6%. Turning to `CN=C1S/C(=C\c2ccc(Sc3ccc(Cl)cc3)o2)C(=O)N1C`, the potentiation is 5.08%. In the case of `CCOC(=O)Cn1c(=O)n(-c2ccccc2OC)c2nc(-c3cccc(F)c3)nc(C(N)=O)c21`, the potentiation was -1.3%.

Take `O=S(=O)(c1ccc2c(c1)OCCO2)N1CCN(S(=O)(=O)c2cc(F)ccc2F)CC1`: the potentiation is -0.7%. As for `CCOc1ccccc1NC(=O)CSc1ncc(S(=O)(=O)c2ccc(C(C)(C)C)cc2)c(=O)[nH]1`, the potentiation is 2.25%. For the molecule `COc1ccc(C2C3=C(CCCC3=O)N(CC(=O)O)C3=C2C(=O)CCC3)cc1`, the potentiation was 1%. On to `COc1ccc(N2CCN(C(=O)c3c(C)oc4nc(C)nc(N5CCCC5)c34)CC2)cc1`, for which the potentiation is -1.55%.

Regarding `O=C(NCCc1ccccc1)c1ccc2c(c1)N(Cc1ccc(F)cc1)C(=O)c1ccccc1S2(=O)=O`, the potentiation was 2.25%.

In the case of `COc1cc(CN(CC2CCCO2)C(=O)c2ccccc2F)cc(OC)c1OC` (stereo unspecified), the potentiation is 5%.

For `CCOc1ccccc1NC(=O)Cn1c(=O)n(-c2cccc(C)c2)c(=O)c2c1c1cc(OC)ccc1n2C`, the potentiation was 3.65%. The figure for `CN(C)c1ccc(C(=O)NCC(=O)OC(C(=O)Nc2cc(C(F)(F)F)ccc2Cl)c2ccccc2)cc1` (stereo unspecified) is -1.25%. Consider `CN1CCOc2cc(S(=O)(=O)N3CCN(S(=O)(=O)c4c(F)cccc4F)CC3)cnc21`, for which the potentiation was -1.8%. `O=C(Nc1ccc(C(=O)OCc2cc(=O)n3nc(C4CC4)sc3n2)cc1)c1ccc(F)cc1`: the potentiation is -0.15%. `Cc1cccc2nc(-c3ccc(Cl)s3)c(Nc3ccc4c(c3)OCCO4)n12`: the potentiation is 1.7%.

For `CCN(CC)S(=O)(=O)c1ccc2c(c1)nc(CN(C)C(=O)Nc1ccc(Cl)cc1)n2C`, the potentiation was 0.4%. On to `Cc1csc2nc(COC(=O)c3ccccc3NC(=O)c3ccccc3Cl)cc(=O)n12`, for which the potentiation was 1.1%. With `CCCCC(CC)CNC(=O)C1CCN(S(=O)(=O)c2cccc3nsnc23)CC1` (stereo unspecified), the potentiation was 3.8%.
